Results on 4 compounds are retold here after the supplement of paper PMC6992640.

The subject of this assay is UCD52 (cells of a triple-negative basal-like breast cancer xenograft). Put plainly: cell viability of combination (% of vehicle); higher = less cytotoxic. The settings on record: 1 µM; 72 h; partner dose: 10 nM. As to the method: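 PDX cells were treated for 72 h with each drug at 1 µM plus carfilzomib (10 nM; 100 nM for WHIM2). Luciferase viability is expressed as percent of vehicle.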
With `CCCCc1oc2ccc(NS(C)(=O)=O)cc2c1C(=O)c1ccc(OCCCN(CCCC)CCCC)cc1.Cl` [Dronedarone HCl] + CC(C)C[C@H](NC(=O)[C@H](CCc1ccccc1)NC(=O)CN1CCOCC1)C(=O)N[C@@H](Cc1ccccc1)C(=O)N[C@@H](CC(C)C)C(=O)[C@@]1(C)CO1 [Carfilzomib], the “cell viability of combination” value came to 59.9. The figure for `COC(=O)NC(C(=O)NC(Cc1ccccc1)C(O)CN(Cc1ccc(-c2ccccn2)cc1)NC(=O)C(NC(=O)OC)C(C)(C)C)C(C)(C)C` (centres undefined) [Atazanavir] + CC(C)C[C@H](NC(=O)[C@H](CCc1ccccc1)NC(=O)CN1CCOCC1)C(=O)N[C@@H](Cc1ccccc1)C(=O)N[C@@H](CC(C)C)C(=O)[C@@]1(C)CO1 [Carfilzomib] is 63.2; for `CC(C)N=c1cc2n(-c3ccc(Cl)cc3)c3ccccc3nc-2cc1Nc1ccc(Cl)cc1` [Clofazimine] + CC(C)C[C@H](NC(=O)[C@H](CCc1ccccc1)NC(=O)CN1CCOCC1)C(=O)N[C@@H](Cc1ccccc1)C(=O)N[C@@H](CC(C)C)C(=O)[C@@]1(C)CO1 [Carfilzomib] it is 62.7; for `Clc1ccc(C(Cn2ccnc2)OCc2c(Cl)cccc2Cl)c(Cl)c1.O=[N+]([O-])O` (centres undefined) [Isoconazole nitrate] + CC(C)C[C@H](NC(=O)[C@H](CCc1ccccc1)NC(=O)CN1CCOCC1)C(=O)N[C@@H](Cc1ccccc1)C(=O)N[C@@H](CC(C)C)C(=O)[C@@]1(C)CO1 [Carfilzomib] it is 61.5.
